Laboratory results taken from the antibiotic and cytotoxicity screens of Wong et al. (2023).
The campaign covered roughly 39,000 compounds. About 3,300 (8.5%) were called active. This excerpt belongs to a sample that is enriched for actives.

System: HepG2
Assay: cytotoxicity call (relative viability < 0.9)
Details: 10 µM

SMILES	cytotoxicity call
CC(C)NC(=O)N(C)C[C@@H]1Oc2c(NC(=O)C3CCCCC3)cccc2C(=O)N([C@@H](C)CO)C[C@@H]1C	active
CC1=C(C)C(=O)C(C(CCCCCC(=O)O)c2ccccc2)=C(C)C1=O (centres undefined)	inactive
C[C@@H]1CN([C@H](C)CO)C(=O)c2cc(NS(=O)(=O)c3ccc(F)cc3)ccc2O[C@@H](C)CCCCO[C@@H]1CN(C)CC1CCCCC1	inactive
O=S(=O)(c1ccc(-n2cnnn2)cc1)N1CCNCC1	inactive
C[C@@H]1CN([C@@H](C)CO)C(=O)c2cc(NS(=O)(=O)c3ccc(F)cc3)ccc2O[C@@H]1CN(C)S(=O)(=O)c1ccccc1	inactive
C[C@@H]1CN([C@H](C)CO)C(=O)Cc2cc(NC(=O)Nc3cccc4ccccc34)ccc2O[C@H]1CN(C)S(=O)(=O)c1ccc(Cl)cc1	inactive
C[N+](C)(C)CCCCCCNC(=O)[C@@H]1C[C@@H]2C(=O)N[C@@H](CCCC[N+](C)(C)C)C(=O)N2[C@@H]1c1ccc(O)cc1	inactive
C[C@H]1CN([C@@H](C)CO)C(=O)Cc2cc(NS(=O)(=O)c3cn(C)cn3)ccc2O[C@@H]1CN(C)Cc1ccccc1	inactive
C[C@@H]1CCCCO[C@@H](CN(C)C(=O)Nc2cccc3ccccc23)[C@@H](C)CN([C@H](C)CO)C(=O)c2cc(NC(=O)C3CCCCC3)ccc2O1	inactive
C[C@@H]1CN([C@H](C)CO)C(=O)c2cccc(NS(=O)(=O)c3cn(C)cn3)c2O[C@H]1CN(C)CC1CC1	inactive
COc1ccc(S(=O)(=O)N(C)C[C@H]2Oc3ccc(NC(=O)c4ccncc4)cc3CC(=O)N([C@H](C)CO)C[C@H]2C)cc1	inactive
CC(C)CC#Cc1ccc2c(c1)O[C@H](CN(C)C(=O)c1ccncc1)[C@H](C)CN([C@H](C)CO)S2(=O)=O	inactive
C[C@@H]1CN([C@@H](C)CO)C(=O)c2c(c3ccccc3n2C)-c2ccccc2CO[C@@H]1CN(C)Cc1ccc2c(c1)OCCN2C	inactive
C[C@@H]1CN([C@H](C)CO)C(=O)c2cc(NC(=O)CCN3CCOCC3)ccc2O[C@H]1CN(C)C(=O)Nc1ccccc1	inactive
COc1ccc(S(=O)(=O)N(C)C[C@H]2Oc3c(NS(C)(=O)=O)cccc3C(=O)N([C@@H](C)CO)C[C@H]2C)cc1	inactive
C[C@H](CO)N1C[C@H](C)[C@H](CN(C)C(=O)Nc2ccc(C(F)(F)F)cc2)OCCCC[C@H](C)Oc2ccc(NC(=O)CCC(F)(F)F)cc2C1=O	inactive
CC(C)NC(=O)N(C)C[C@H]1Oc2ccc(NC(=O)c3ccncc3)cc2CC(=O)N([C@@H](C)CO)C[C@H]1C	inactive
C[C@@H]1CCCCO[C@H](CN(C)C(=O)NC2CCCCC2)[C@@H](C)CN([C@@H](C)CO)C(=O)c2cc(NS(=O)(=O)c3ccccc3)ccc2O1	inactive
C[C@@H]1CCCCO[C@@H](CN(C)C(=O)C2CCCCC2)[C@H](C)CN([C@@H](C)CO)C(=O)c2cc(NS(=O)(=O)c3ccccc3)ccc2O1	active
CCCN(C)C[C@@H]1OCCCC[C@H](C)Oc2ccc(NC(=O)NC3CCCCC3)cc2C(=O)N([C@@H](C)CO)C[C@@H]1C	inactive
C1CCC(C(C[C@H]2CCCCN2)C2CCCCC2)CC1	active
C[C@H](CO)N1C[C@H](C)[C@@H](CN(C)Cc2cncnc2)Oc2ncc(C#C[C@@H](C)O)cc2C1=O	inactive
COc1ccc(NC(=O)Nc2ccc3c(c2)CC(=O)N([C@H](C)CO)C[C@H](C)[C@H](CN(C)C(=O)Nc2ccc(C(F)(F)F)cc2)O3)cc1	inactive

SMILES	cytotoxicity call
CCCc1ncc(C[n+]2ccccc2C)c(N)n1.[Cl-]	inactive
COCC#Cc1cnc2c(c1)C(=O)N([C@@H](C)CO)C[C@@H](C)[C@H](CN(C)C(=O)CCN1CCCCC1)O2	inactive
COc1cc(-c2coc3cc(OC4OC(CO)C(O)C(O)C4O)c(OC)c(O)c3c2=O)cc(O)c1OC (centres undefined)	active
CCCN(C)C[C@H]1OCCCC[C@@H](C)Oc2ccc(NS(=O)(=O)c3ccc(Cl)cc3)cc2C(=O)N([C@@H](C)CO)C[C@H]1C	active
CNC[C@@H]1Oc2cc(C#CC(C)(C)O)ccc2S(=O)(=O)N([C@@H](C)CO)C[C@H]1C	inactive
COCC#Cc1ccc2c(c1)O[C@@H](CN(C)S(=O)(=O)c1cccc(F)c1)[C@H](C)CN([C@H](C)CO)S2(=O)=O	inactive
COc1cc(C(=O)NS(=O)(=O)c2ccccc2C)ccc1Cc1cn(C)c2ccc(NC(=O)OC3CCCC3)cc12	inactive
CC1=C(C)C(=O)C(CCCCCCCCCC[P+](c2ccccc2)(c2ccccc2)c2ccccc2)=CC1=O	active
C[C@@H]1CCCCO[C@@H](CN(C)Cc2ccccc2)[C@H](C)CN([C@@H](C)CO)C(=O)c2cc(NC(=O)Nc3ccc(F)cc3)ccc2O1	inactive
C[C@H](CO)N1C[C@H](C)[C@@H](CN(C)Cc2ccc3c(c2)OCCN3C)OCc2ccccc2-c2c(n(C)c3ccccc23)C1=O	inactive
Nc1cnc(Cl)nc1N	inactive
CCCC(=O)Nc1ccc2c(c1)C(=O)N(C)C[C@@H](OC)[C@H](C)CN(Cc1ccc(-c3ccccn3)cc1)[C@@H](C)CO2	inactive
COc1ccc(NC(=O)Nc2ccc3c(c2)C(=O)N([C@H](C)CO)C[C@H](C)[C@@H](CN(C)Cc2ccncc2)OCCCC[C@@H](C)O3)cc1	inactive
C[C@H](CO)N1C[C@H](C)[C@H](CN(C)S(=O)(=O)c2cn(C)cn2)OCc2ccccc2-c2ccccc2C1=O	inactive
C[C@@H]1CN([C@H](C)CO)C(=O)c2cc(NS(=O)(=O)c3cccs3)ccc2O[C@@H](C)CCCCO[C@@H]1CN(C)CC1CCCCC1	inactive
C[C@H](CO)N1C[C@H](C)[C@@H](CN(C)Cc2ccc(Cl)c(Cl)c2)OCCCC[C@H](C)Oc2ccc(NC(=O)Nc3ccc(C(F)(F)F)cc3)cc2C1=O	active
C[C@H](CO)N1C[C@H](C)[C@H](CN(C)C(=O)c2cccc(F)c2)Oc2cc(C#CC3CC3)ccc2S1(=O)=O	inactive
C[C@H]1CN([C@@H](C)CO)C(=O)Cc2cc(NS(=O)(=O)c3ccc(F)cc3)ccc2O[C@@H]1CN(C)Cc1ccc(Cl)c(Cl)c1	active
C[C@@H]1CN([C@@H](C)CO)C(=O)c2cc(C#Cc3cccc(F)c3)cnc2O[C@@H]1CN(C)Cc1ccccn1	inactive
CC(C)[C@@H](CC[C@@H](C)[C@H]1CC[C@H]2[C@@H]3[C@H](O)C[C@H]4C[C@@H](NCCCNCCCCN)CC[C@]4(C)[C@H]3CC[C@]12C)OS(=O)(=O)O	active
COc1ccc(NC(=O)Nc2ccc3c(c2)C(=O)N([C@@H](C)CO)C[C@H](C)[C@H](CN(C)Cc2ccc(C(F)(F)F)cc2)OCCCC[C@@H](C)O3)cc1	inactive
COc1ccc(S(=O)(=O)N(C)C[C@H]2OCCCC[C@H](C)Oc3ccc(NC(=O)Nc4ccccc4)cc3C(=O)N([C@@H](C)CO)C[C@@H]2C)cc1	inactive
C[C@H]1CN([C@@H](C)CO)C(=O)Cc2cc(NC(=O)Nc3cccc4ccccc34)ccc2O[C@@H]1CN(C)Cc1ccc(-c2ccccc2)cc1	inactive

SMILES	cytotoxicity call
C[C@@H]1CCCCO[C@H](CN(C)Cc2ccccc2)[C@H](C)CN([C@@H](C)CO)C(=O)c2cc(NS(=O)(=O)c3ccc(Cl)cc3)ccc2O1	active
CN1CCC[C@H]1CCO	inactive
C[C@@H]1CN([C@@H](C)CO)C(=O)Cc2cc(NC(=O)C3CC3)ccc2O[C@H]1CN(C)C(=O)Nc1ccc2c(c1)OCO2	inactive
C[C@@H]1CN([C@@H](C)CO)C(=O)c2cc(NS(=O)(=O)c3ccccc3)ccc2O[C@@H](C)CCCCO[C@@H]1CN(C)S(=O)(=O)c1ccc(Cl)cc1	inactive
C[C@@H]1CCCCO[C@H](CN(C)S(=O)(=O)c2cccs2)[C@H](C)CN([C@@H](C)CO)C(=O)c2cc(NS(=O)(=O)c3cn(C)cn3)ccc2O1	inactive
C=CCOC(=O)[C@H]1[C@@H]2C(=O)O[C@@H](c3ccccc3)[C@@H](c3ccccc3)N2[C@@H](c2ccc(OCCOC(=O)[C@@H]3C[C@@H]4C(=O)N5CCC[C@H]5C(=O)N4[C@@H]3c3cccc(OCCO)c3)cc2)[C@]12C(=O)Nc1ccc(I)cc12	inactive
C[C@@H]1CN([C@@H](C)CO)C(=O)c2cc(NC(=O)CCC(F)(F)F)ccc2O[C@@H](C)CCCCO[C@H]1CN(C)C(=O)Nc1ccc(C(F)(F)F)cc1	inactive
CC(C)NC(=O)[C@@]1(C)c2ccccc2C(=O)N(Cc2cc(C(F)(F)F)cc(C(F)(F)F)c2)[C@H]1c1ccc(CO)cc1	inactive
C[C@H](CO)N1C[C@H](C)[C@H](CN(C)Cc2ccc(Cl)c(Cl)c2)Oc2ccc(NC(=O)CCCCCC(=O)Nc3ccccc3N)cc2CC1=O	inactive
Cc1noc(C)c1NC(=O)Nc1ccc2c(c1)C(=O)N([C@H](C)CO)C[C@H](C)[C@H](CN(C)Cc1ccc(Cl)c(Cl)c1)O2	inactive
COCC(=O)Nc1ccc2c(c1)OC[C@H](C)N(C(=O)Cc1ccccn1)C[C@H](C)[C@H](OC)CN(C)C2=O	inactive
C[C@H]1CCCCO[C@@H](CN(C)S(=O)(=O)c2ccc(Cl)cc2)[C@@H](C)CN([C@@H](C)CO)C(=O)c2cc(NS(=O)(=O)c3ccc(F)cc3)ccc2O1	inactive
Cc1noc(C)c1S(=O)(=O)Nc1ccc2c(c1)C(=O)N([C@H](C)CO)C[C@H](C)[C@H](CN(C)C(=O)Nc1ccc(C(F)(F)F)cc1)OCCCC[C@@H](C)O2	inactive
CCO[C@@H]1OC(C(=O)N2CCCCCCC2)=C[C@H](c2coc3ccccc3c2=O)[C@H]1CCCOC(=O)NCCCCCC(=O)NO	inactive
C[C@@H]1CCCCO[C@H](CN(C)CC2CCCCC2)[C@@H](C)CN([C@H](C)CO)C(=O)c2cc(NC(=O)NC3CCCCC3)ccc2O1	inactive
C/C=C/c1ccc([C@@H]2[C@H](CO)N(S(=O)(=O)Cc3ccccc3)C23CN(C(=O)C2CCOCC2)C3)cc1	inactive
COC(=O)CCC(C)C1CCC2C3C(O)CC4CC(O)CCC4(C)C3CC(O)C12C (centres undefined)	active
C[C@@H]1CN([C@@H](C)CO)C(=O)c2cccc(NS(=O)(=O)c3ccc(F)cc3)c2O[C@@H]1CN(C)S(=O)(=O)c1ccc(F)cc1	active
C[C@@H]1CCCCO[C@@H](CN(C)C(=O)Cc2ccccc2)[C@@H](C)CN([C@@H](C)CO)C(=O)c2cc(NC(=O)Nc3ccc(F)cc3)ccc2O1	inactive
C[C@H](CO)N1C[C@H](C)[C@@H](CN(C)Cc2ccc(C(=O)O)cc2)Oc2c(NC(=O)C3CCOCC3)cccc2C1=O	inactive
CCC/C=C1\OC(=O)c2ccccc21	inactive
O=C(NC[C@@H](O)CO)[C@]1(CCS(=O)(=O)c2ccccc2)N=C(c2ccc(OCCCO)cc2)O[C@@H]1c1ccccc1	inactive
C[C@H]1CN([C@@H](C)CO)C(=O)Cc2cc(NC(=O)Nc3cccc4ccccc34)ccc2O[C@H]1CN(C)CC1CCCCC1	active
